Shown are actives, neighbours in structure and some others; about 1.1% of the full set was active somewhere.
PGK inhibitor – qHTS Assay to Find Inhibitors of Phosphoglycerate Kinase. Potency, µM (doses to about 57.5 µM), actives largely listed as inhibitors. AID 602233, 2012. 380,000 compounds, 0.043% hits. PGK/GAPDH coupled, Kinase-Glo luminescence, 60 min. Phosphoglycerate kinase, glycosomal (Trypanosoma brucei brucei), P07378; further: nearly all actives have a fitted effect of over 60% in size
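Luminescent ATP detection (Kinase-Glo Plus) follows a 60-minute room-temperature incubation, with wells lacking PGK as controls. Buffer: 100 mM TEA (pH 7.6), 5 mM MgCl2, 0.01% Tween-20. Coupling enzyme GAPDH (100 nM final) supplies unstable 1,3-BPG in-well.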
Pin1 inhibitor – qHTS Assay to Find Inhibitors of Pin1. Pin1 FP peptide displacement, HiFluor488, 10 min. Peptidyl-prolyl cis-trans isomerase NIMA-interacting 1 (Homo sapiens), Q13526. AID 504891, 2011. 390,000 compounds, 0.009% hits. Potency, µM (top dose mostly 115 µM), hits mostly inhibitors; active means well fitted inhibition curve with a large enough effect in the polarisation, with a control signal flat, not every such curve was filed as active; inconclusive means small, poorly fitted or top-dose-only effect, or effect the other way, or a change in a side signal; inactive means no such curve, though single readings can be large or run the other way; the % refers to the polarisation
VDR inhibitor – Inhibitors of the vitamin D receptor (VDR): qHTS | VDR-SRC2-3 peptide fluorescence polarization, 2 h | Potency, µM, usual class: inhibitors | 400,000 compounds, 0.93% hits
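Fluorescence polarization assay of small-molecule disruption of VDR binding to coregulator peptide SRC2-3. Compounds and controls pin-transferred, then read after 2 h incubation at ambient room temperature.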
Tb PFK inh – qHTS Assay to Find Inhibitors of T. brucei phosphofructokinase; ATP-dependent 6-phosphofructokinase (Trypanosoma brucei brucei), O15648; T. brucei PFK, ADP-Glo luminescence; Potency, µM (doses to about 57.5 µM), actives largely listed as inhibitors; 330,000 compounds, 0.17% hits; AID 485367, 2010; further: nearly all actives have a fitted effect of over 60% in size
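Luminescent ADP detection (ADP-Glo, two-step: ATP depletion then ADP-to-ATP conversion for luciferase) reported PFK activity after 45 min room-temperature reaction of 1.25 nM enzyme with 0.5 mM F6P and 0.1 mM ATP at pH 8.0.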
GLS inh – qHTS for Inhibitors of Glutaminase (GLS); AID 624170, 2012; Potency, µM (titrated, usually from 45.5 µM), hits mostly inhibitors; 410,000 compounds, 0.21% hits; GLS enzymatic activity, qHTS titration; Glutaminase kidney isoform, mitochondrial (Homo sapiens), O94925
Target sequence (O94925 whole entry, looked up, canonical isoform): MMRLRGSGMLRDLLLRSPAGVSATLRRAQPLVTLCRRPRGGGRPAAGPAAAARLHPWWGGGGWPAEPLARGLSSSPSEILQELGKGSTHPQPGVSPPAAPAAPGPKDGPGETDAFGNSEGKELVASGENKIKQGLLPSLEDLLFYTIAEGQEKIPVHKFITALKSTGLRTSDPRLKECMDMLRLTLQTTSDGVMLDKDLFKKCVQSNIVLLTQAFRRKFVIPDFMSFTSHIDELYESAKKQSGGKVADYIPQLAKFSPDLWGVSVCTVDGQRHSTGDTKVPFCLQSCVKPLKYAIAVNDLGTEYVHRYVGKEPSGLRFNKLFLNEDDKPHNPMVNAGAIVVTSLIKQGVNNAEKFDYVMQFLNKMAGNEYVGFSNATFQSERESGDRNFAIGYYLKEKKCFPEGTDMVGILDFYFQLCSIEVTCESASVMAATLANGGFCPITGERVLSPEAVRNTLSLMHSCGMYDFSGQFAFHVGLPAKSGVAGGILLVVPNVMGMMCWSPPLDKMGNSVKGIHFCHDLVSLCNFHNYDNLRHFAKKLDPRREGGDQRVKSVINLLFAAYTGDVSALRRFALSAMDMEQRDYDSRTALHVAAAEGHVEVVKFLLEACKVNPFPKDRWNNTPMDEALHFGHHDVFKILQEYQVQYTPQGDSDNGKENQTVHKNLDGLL
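hKGA; 45 mM KH2PO4 pH 8.2 + 0.02% Tween-20; cpd via pin tool; 1 mM Gln soln; GluOx/HRP/Amplex Red; RT 30 min; fluor. t0 & final.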
Each line names hits and unclear results; the compound was inactive in the other large screens; ! = a repeat was not active. Unless noted, the call rests on the fitted dose curve; in most records, active means well fitted curve in the direction sought with a large enough effect; inconclusive means small, poorly fitted or top-dose-only effect, or another doubt; inactive means no such curve, though single readings can be large; an effect the other way counts as inactive or inconclusive.

COc1ccccc1Nc1ccc2c(O)cc(S(=O)(=O)O)cc2c1	PGK inhibitor 22µM, Pin1 inhibitor 21µM, VDR inhibitor inconclusive, GLS inh 2.2µM (no result: Tb PFK inh)
O=C1Nc2ccccc2C1=Nc1cccc(Cl)c1	none
COC(=O)c1c(OC)cc2c(c1C)Oc1c(Cl)c(O)c(Cl)c(C)c1C(=O)O2	VDR inhibitor 40µM (no result: PGK inhibitor, Pin1 inhibitor, Tb PFK inh, GLS inh)
C/C=C\C=C/C(=O)Nc1cccc(C2=NOC3(C2)C[C@@H](C(N)=O)N(C(=O)COc2ccc(Cl)cc2)C3)c1 (stereo partly specified)	VDR inhibitor inconclusive, GLS inh inconclusive
O=C(/N=C1\NC(=O)C(F)(C(F)(F)F)S1)NC1CCCCC1 (stereo unspecified)	VDR inhibitor 50µM
Nc1sc2c(c1C(=O)c1ccc(Cl)cc1)CCCC2	VDR inhibitor 45µM (no result: PGK inhibitor, Pin1 inhibitor, Tb PFK inh, GLS inh)
COc1ccc(C(c2c(C)[nH][nH]c2=O)c2c(C)[nH][nH]c2=O)cc1Br	VDR inhibitor inconclusive
COc1cc(NCc2ccc3nc(N)nc(N)c3c2C)cc(OC)c1OC	VDR inhibitor 25µM (no result: PGK inhibitor, Pin1 inhibitor, Tb PFK inh)
c1ccc(SSc2ccccn2)nc1	VDR inhibitor 3.16µM, GLS inh 10µM (no result: Tb PFK inh)
CC1(C)Cc2c(c(-c3ccco3)nc3sc4c(NCC5CCCO5)ncnc4c23)CO1 (stereo unspecified)	Pin1 inhibitor inconclusive, VDR inhibitor 89.1µM
CC(C)c1ccc(C2CC(=O)N3CN(C)CSC3=C2C#N)cc1 (stereo unspecified)	VDR inhibitor inconclusive, GLS inh inconclusive
Cc1[nH][nH]c(=O)c1C(c1ccc(O)c(Br)c1)c1c(C)[nH][nH]c1=O	GLS inh 12.6µM
c1csc(CNc2cc(-c3ccoc3)ncn2)c1	VDR inhibitor 20µM (no result: PGK inhibitor, Pin1 inhibitor, Tb PFK inh, GLS inh)
Nc1nccs1	none (no result: PGK inhibitor, Pin1 inhibitor, Tb PFK inh)
N#CC1=C2SCN(C3CCCCC3)CN2C(=O)CC1c1ccc(F)cc1 (stereo unspecified)	VDR inhibitor 18µM (no result: Tb PFK inh)
COc1ccc(C2=CC3=C(Br)C(=O)C(C)(OC(=O)c4ccc(Cl)nc4)C(=O)C3=CO2)cc1 (stereo unspecified)	PGK inhibitor inconclusive, Pin1 inhibitor inconclusive
CCN(CC)S(=O)(=O)c1ccc2c(c1)c(=O)c(C(=O)N(C)Cc1ccccc1)cn2C	none (no result: Tb PFK inh)
ClC(Cl)(Cl)c1nc2ccccc2n2nncc12	GLS inh 11.2µM
S=C(NCCCc1cnc[nH]1)NCCCN(Cc1ccc(Cl)cc1)c1cc(-c2ccccc2)ccn1	Pin1 inhibitor inconclusive (no result: PGK inhibitor, Tb PFK inh, GLS inh)
COc1ccccc1NC(=O)c1cc2cc(Br)ccc2oc1=N	VDR inhibitor 89µM
CCOC(=O)C1Nc2ccc(C)cc2C2C=CCC12 (stereo unspecified)	Pin1 inhibitor inconclusive (no result: Tb PFK inh)
COc1ccccc1C(=O)Nc1cc2c(cc1N1CCCCC1)n(C)c(=O)n2C	none (no result: Tb PFK inh)
O=C(O)C1Nc2ccc(Br)cc2C2C=CCC12 (stereo unspecified)	PGK inhibitor 31.6µM, VDR inhibitor inconclusive, Tb PFK inh inconclusive, GLS inh 7.94µM (no result: Pin1 inhibitor)
COc1cccc(NC(=O)CSC2=Nc3ccccc3C3=NC(CC(=O)NCCc4ccccc4)C(=O)N23)c1 (stereo unspecified)	none (no result: Tb PFK inh)
Cc1ccc(S(=O)(=O)Nc2nc(C)c(NC(=O)OCCCl)s2)cc1	VDR inhibitor 89µM
c1cncc(-c2cc(NCc3cccs3)ncn2)c1	none (no result: PGK inhibitor, Pin1 inhibitor, Tb PFK inh, GLS inh)
CCOC(=O)c1c(S(=O)(=O)N2CCC(C(=O)Nc3ccccc3OC)CC2)c(C)n(CC)c1C	none (no result: Tb PFK inh)
COc1cc(/C=C/[N+](=O)[O-])ccc1OCc1cccc(C(=O)O)c1	PGK inhibitor inconclusive, Pin1 inhibitor 28.2µM, VDR inhibitor 20µM, Tb PFK inh inconclusive
CCN1C(=O)CS/C1=N\S(=O)(=O)c1ccc(Cl)cc1	none
O=S(=O)(c1ccccc1)N1CCC2(CCN(Cc3nccs3)CC2)CC1	none (no result: PGK inhibitor, Pin1 inhibitor, Tb PFK inh, GLS inh)
COc1cc(C(C[N+](=O)[O-])c2c(N)n(C)c(=O)n(C)c2=O)ccc1O (stereo unspecified)	VDR inhibitor inconclusive, GLS inh inconclusive
Cc1ccc(-c2nc(C(=O)NC3CCCCCC3)no2)cc1	VDR inhibitor 79.4µM, GLS inh inconclusive (no result: Tb PFK inh)
Cc1ccc(-c2cc(C(=O)NC3CCCCC3)no2)cc1	none
COc1ccc([C@H]2CC(=O)C=C(/C=C/Cc3ccccc3)C2)cc1	VDR inhibitor 79µM
CCOC(=O)c1ccc(NC(=O)CCc2c(C)n(CC)c3cc(-c4ccccc4OC)nn3c2=O)cc1	none (no result: Tb PFK inh)
CCN(CC)c1ccc(NC(=S)NC(=O)c2ccco2)cc1	VDR inhibitor 79.4µM, GLS inh 10µM
CCC(NC(C)C)C(O)c1ccc(O)c(O)c1 (stereo unspecified)	VDR inhibitor 50.1µM!
CCOc1cc(/C=C2/C(=N)N3C(=NC2=O)SN=C3S(=O)(=O)CC)ccc1OC(=O)c1ccco1	VDR inhibitor 89.1µM
COC(=O)CCC(=O)OC1(C)C(=O)C2=COC(c3ccc(OC)cc3)=CC2=C(Br)C1=O (stereo unspecified)	PGK inhibitor 15.8µM, Pin1 inhibitor inconclusive, VDR inhibitor inconclusive, GLS inh inconclusive
O=C(O)CCn1cc(/C=C\C(=O)c2ccc(Cl)cc2)c(-c2cccc(Br)c2)n1	Pin1 inhibitor inconclusive, VDR inhibitor 50.1µM, GLS inh inconclusive
Cc1ccc(NC(=O)c2sc3ncn(CC(=O)N4CCN(c5ccccn5)CC4)c(=O)c3c2C)cc1Cl	none
O=Cc1sc(=O)n(Cc2cccc(C(=O)O)c2)c1Cl	VDR inhibitor 79µM
COc1cccc(NC(=O)c2sc3ncn(CC(=O)N4CCN(c5ccccn5)CC4)c(=O)c3c2C)c1	VDR inhibitor 25µM, GLS inh inconclusive
COc1ccc(-c2nc3cnc(N4CCNCC4)nc3n(CCc3ccccc3)c2=O)cc1	none (no result: PGK inhibitor, Pin1 inhibitor, Tb PFK inh, GLS inh)
CCn1c(Cl)c(C=O)s/c1=N\S(=O)(=O)c1ccccc1	VDR inhibitor 3.2µM
Cc1c(C(=O)N(C)C)sc2c1c(=O)n(-c1ccc(Cl)cc1)c(=O)n2CC(=O)C(C)(C)C	none (no result: Tb PFK inh)
Cc1[nH]n(-c2ccccc2)c(=O)c1C(c1cccc([N+](=O)[O-])c1)c1c(C)[nH]n(-c2ccccc2)c1=O	VDR inhibitor 56µM
O=C(Nc1nccs1)C1CC=CCC1C(=O)OCC(F)(F)C(F)F (stereo unspecified)	none
COc1ccc(NC(=O)CSc2nnc(N)s2)cc1S(=O)(=O)N1CCCCC1	none
COc1ccc2nc(SCC(=O)Nc3c(C)cccc3C)[nH]c2c1	none
Cc1ccc(-c2nn(CCC(=O)O)cc2/C=C\C(=O)c2ccc(Br)cc2)cc1	Pin1 inhibitor inconclusive, VDR inhibitor 35.5µM
COC(=O)c1c(Cl)c(Cl)c(C(=O)OC)c(Cl)c1Cl	none (no result: PGK inhibitor, Pin1 inhibitor, Tb PFK inh)
CCS(=O)(=O)C1=NSC2=NC(=O)/C(=C\c3ccc(OC(=O)c4ccco4)c(OC)c3)C(=N)N21	Pin1 inhibitor inconclusive
O=C(O)c1cc(S(=O)(=O)Nc2ccc3oc(=O)sc3c2)ccc1O	Pin1 inhibitor inconclusive, VDR inhibitor 79.4µM
